# ± gives the standard deviation.
# T1: HaloTag-ATRX ADD domain (163-292)
# T1 chain: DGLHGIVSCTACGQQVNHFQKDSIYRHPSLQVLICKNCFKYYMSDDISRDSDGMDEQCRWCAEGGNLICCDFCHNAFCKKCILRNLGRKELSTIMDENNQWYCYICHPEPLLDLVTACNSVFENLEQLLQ
# B1: H3 1-13 A R T K Q T A R K S T G G (peptide)
# chain: ARTKQTARKSTGG
# B2: H3 1-13 A R T Kme Q T A R K S T G G (peptide)
# chain: ARTKQTARKSTGG
# B3: H3 1-13 A R T Kme Q T A R Kme S T G G (peptide)
# chain: ARTKQTARKSTGG
# B4: H3 1-13 A R T Kac Q T A R Kme S T G G (peptide)
# chain: ARTKQTARKSTGG
# B5: H3 1-13 A R T Kac Q T A R Kme3 S T G G (peptide)
# chain: ARTKQTARKSTGG
# B6: H3 1-13 A R T Kac Q Tph A R K S T G G (peptide)
# chain: ARTKQTARKSTGG
# B7: H3 1-13 A R T Kme Q T A R Kac S T G G (peptide)
# chain: ARTKQTARKSTGG
# B8: H3 1-13 A R T Kac Q T A R K S T G G (peptide)
# chain: ARTKQTARKSTGG
# B9: H3 1-13 A R T Kac Q T A R Kac S T G G (peptide)
# chain: ARTKQTARKSTGG
# B10: H3 1-13 A R T Kac Q T A R Kme2 S T G G (peptide)
# chain: ARTKQTARKSTGG
# Experiments:
# Assay in all cases: peptide microarray binding signal (635 nm), min-max normalized on array (fraction of array maximum); higher = stronger binding
# Conditions in all cases: peptide region: H3 1-13
# [1] = molecular target: T1, HaloTag-ATRX ADD domain (163-292)
# Experimental: (§1)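 Histone 13-mer peptides were synthesized as cellulose conjugates with a C-terminal 20-atom PEG linker and printed in triplicate on nitrocellulose. The sequence given is the unmodified backbone; PTMs (Kme1/2/3, Kac, Sph/Tph, Rme/Rme2a/Rme2s, Rcit) are listed in the label and the 'peptide modifications' condition. Slides were probed at 4 °C for 1 h with biotin-labelled (HQ)5-HaloTag reader fusions (ATRX-ADD, ING2-PHD) then streptavidin-Alexa647, or with rabbit histone antibodies then anti-rabbit Alexa647. The mean 635 nm signal of the triplicate spots was scaled 0-1 between the lowest and highest values on each array.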
# [2] = molecular target: HaloTag-ING2 PHD (mouse Ing2 200-280)
# Experimental: as §1
# [3] = molecular target: anti-H3K4me3 antibody ab8580
# Experimental: as §1
# [4] = molecular target: anti-H3K9me3 antibody ab8898
# Experimental: as §1
# [5] = binder concentration: 1:2,000 dilution
# [6] = binder concentration: 1:10,000 dilution
# [7] = peptide modifications: H3K4me1, binder concentration: 1:2,000 dilution
# [8] = peptide modifications: H3K4me1, binder concentration: 1:10,000 dilution
# [9] = peptide modifications: H3K4me1 H3K9me1, binder concentration: 1:2,000 dilution
# [10] = peptide modifications: H3K4me1 H3K9me1, binder concentration: 1:10,000 dilution
# [11] = peptide modifications: H3K4ac H3K9me1, binder concentration: 1:2,000 dilution
# [12] = peptide modifications: H3K4ac H3K9me1, binder concentration: 1:10,000 dilution
# [13] = peptide modifications: H3K4ac H3K9me3, binder concentration: 1:2,000 dilution
# [14] = peptide modifications: H3K4ac H3K9me3, binder concentration: 1:10,000 dilution
# [15] = peptide modifications: H3K4ac H3T6ph, binder concentration: 1:2,000 dilution
# [16] = peptide modifications: H3K4ac H3T6ph, binder concentration: 1:10,000 dilution
# [17] = peptide modifications: H3K4me1 H3K9ac, binder concentration: 1:2,000 dilution
# [18] = peptide modifications: H3K4me1 H3K9ac, binder concentration: 1:10,000 dilution
# [19] = peptide modifications: H3K4ac, binder concentration: 1:2,000 dilution
# [20] = peptide modifications: H3K4ac, binder concentration: 1:10,000 dilution
# [21] = peptide modifications: H3K4ac H3K9ac, binder concentration: 1:2,000 dilution
# [22] = peptide modifications: H3K4ac H3K9ac, binder concentration: 1:10,000 dilution
# [23] = peptide modifications: H3K4ac H3K9me2, binder concentration: 1:2,000 dilution
# [24] = peptide modifications: H3K4ac H3K9me2, binder concentration: 1:10,000 dilution
binder,measurement,setting,value
B1,peptide microarray binding signal,[1]; binder concentration: 50 nM,0.0155 ± 0.00087
same,peptide microarray binding signal,[1]; binder concentration: 500 nM,0.0263 ± 0.0017
same,peptide microarray binding signal,[2]; binder concentration: 10 nM,0.0231 ± 0.0017
same,peptide microarray binding signal,[2]; binder concentration: 100 nM,0.00957 ± 0.0015
same,peptide microarray binding signal,[3]; [5],0.00185 ± 0.00055
same,peptide microarray binding signal,[3]; [6],0.00126 ± 6.5e-05
same,peptide microarray binding signal,[4]; [5],0.00196 ± 0.00012
same,peptide microarray binding signal,[4]; [6],0.000807 ± 1.5e-05
B2,peptide microarray binding signal,"[1]; peptide modifications: H3K4me1, binder concentration: 50 nM",0.00755 ± 0.00014
same,peptide microarray binding signal,"[1]; peptide modifications: H3K4me1, binder concentration: 500 nM",0.0155 ± 0.00093
same,peptide microarray binding signal,"[2]; peptide modifications: H3K4me1, binder concentration: 10 nM",0.0269 ± 0.0015
same,peptide microarray binding signal,"[2]; peptide modifications: H3K4me1, binder concentration: 100 nM",0.112 ± 0.035
same,peptide microarray binding signal,[3]; [7],0.0156 ± 0.0047
same,peptide microarray binding signal,[3]; [8],0.0142 ± 0.0025
same,peptide microarray binding signal,[4]; [7],0.00231 ± 0.00034
same,peptide microarray binding signal,[4]; [8],0.00173 ± 1.7e-05
B3,peptide microarray binding signal,"[1]; peptide modifications: H3K4me1 H3K9me1, binder concentration: 50 nM",0.00743 ± 0.00015
same,peptide microarray binding signal,"[1]; peptide modifications: H3K4me1 H3K9me1, binder concentration: 500 nM",0.0134 ± 0.00046
same,peptide microarray binding signal,"[2]; peptide modifications: H3K4me1 H3K9me1, binder concentration: 10 nM",0.105 ± 0.023
same,peptide microarray binding signal,"[2]; peptide modifications: H3K4me1 H3K9me1, binder concentration: 100 nM",0.145 ± 0.024
same,peptide microarray binding signal,[3]; [9],0.0452 ± 0.0073
same,peptide microarray binding signal,[3]; [10],0.0277 ± 0.0056
same,peptide microarray binding signal,[4]; [9],0.00387 ± 0.00011
same,peptide microarray binding signal,[4]; [10],0.00248 ± 0.00012
B4,peptide microarray binding signal,"[1]; peptide modifications: H3K4ac H3K9me1, binder concentration: 50 nM",0.00809 ± 0.00079
same,peptide microarray binding signal,"[1]; peptide modifications: H3K4ac H3K9me1, binder concentration: 500 nM",0.0149 ± 0.0037
same,peptide microarray binding signal,"[2]; peptide modifications: H3K4ac H3K9me1, binder concentration: 10 nM",0.0703 ± 0.011
same,peptide microarray binding signal,"[2]; peptide modifications: H3K4ac H3K9me1, binder concentration: 100 nM",0.1 ± 0.035
same,peptide microarray binding signal,[3]; [11],0.00664 ± 0.0014
same,peptide microarray binding signal,[3]; [12],0.0205 ± 0.012
same,peptide microarray binding signal,[4]; [11],0.00574 ± 0.00077
same,peptide microarray binding signal,[4]; [12],0.00565 ± 0.00024
B5,peptide microarray binding signal,"[1]; peptide modifications: H3K4ac H3K9me3, binder concentration: 50 nM",0.0136 ± 0.004
same,peptide microarray binding signal,"[1]; peptide modifications: H3K4ac H3K9me3, binder concentration: 500 nM",0.0491 ± 0.024
same,peptide microarray binding signal,"[2]; peptide modifications: H3K4ac H3K9me3, binder concentration: 10 nM",0.0828 ± 0.015
same,peptide microarray binding signal,"[2]; peptide modifications: H3K4ac H3K9me3, binder concentration: 100 nM",0.0894 ± 0.0073
same,peptide microarray binding signal,[3]; [13],0.0339 ± 0.018
same,peptide microarray binding signal,[3]; [14],0.0225 ± 0.0063
same,peptide microarray binding signal,[4]; [13],0.0825 ± 0.052
same,peptide microarray binding signal,[4]; [14],0.0423 ± 0.027
B6,peptide microarray binding signal,"[1]; peptide modifications: H3K4ac H3T6ph, binder concentration: 50 nM",0.00693 ± 0.00026
same,peptide microarray binding signal,"[1]; peptide modifications: H3K4ac H3T6ph, binder concentration: 500 nM",0.0116 ± 0.0014
same,peptide microarray binding signal,"[2]; peptide modifications: H3K4ac H3T6ph, binder concentration: 10 nM",0.0574 ± 0.0059
same,peptide microarray binding signal,"[2]; peptide modifications: H3K4ac H3T6ph, binder concentration: 100 nM",0.0396 ± 0.0055
same,peptide microarray binding signal,[3]; [15],0.00242 ± 0.00029
same,peptide microarray binding signal,[3]; [16],0.00417 ± 0.00026
same,peptide microarray binding signal,[4]; [15],0.0013 ± 0.00014
same,peptide microarray binding signal,[4]; [16],0.000923 ± 9.6e-06
B7,peptide microarray binding signal,"[1]; peptide modifications: H3K4me1 H3K9ac, binder concentration: 50 nM",0.0172 ± 0.00082
same,peptide microarray binding signal,"[1]; peptide modifications: H3K4me1 H3K9ac, binder concentration: 500 nM",0.0329 ± 0.0029
same,peptide microarray binding signal,"[2]; peptide modifications: H3K4me1 H3K9ac, binder concentration: 10 nM",0.758 ± 0.07
same,peptide microarray binding signal,"[2]; peptide modifications: H3K4me1 H3K9ac, binder concentration: 100 nM",0.727 ± 0.11
same,peptide microarray binding signal,[3]; [17],0.27 ± 0.033
same,peptide microarray binding signal,[3]; [18],0.157 ± 0.018
same,peptide microarray binding signal,[4]; [17],0.00678 ± 0.00086
same,peptide microarray binding signal,[4]; [18],0.00634 ± 0.00026
B8,peptide microarray binding signal,"[1]; peptide modifications: H3K4ac, binder concentration: 50 nM",0.0102 ± 0.00024
same,peptide microarray binding signal,"[1]; peptide modifications: H3K4ac, binder concentration: 500 nM",0.0281 ± 0.0023
same,peptide microarray binding signal,"[2]; peptide modifications: H3K4ac, binder concentration: 10 nM",0.214 ± 0.045
same,peptide microarray binding signal,"[2]; peptide modifications: H3K4ac, binder concentration: 100 nM",0.0856 ± 0.085
same,peptide microarray binding signal,[3]; [19],0.00445 ± 0.0025
same,peptide microarray binding signal,[3]; [20],0.00188 ± 0.00011
same,peptide microarray binding signal,[4]; [19],0.00439 ± 0.00098
same,peptide microarray binding signal,[4]; [20],0.0019 ± 0.00014
B9,peptide microarray binding signal,"[1]; peptide modifications: H3K4ac H3K9ac, binder concentration: 50 nM",0.0941 ± 0.064
same,peptide microarray binding signal,"[1]; peptide modifications: H3K4ac H3K9ac, binder concentration: 500 nM",0.0794 ± 0.02
same,peptide microarray binding signal,"[2]; peptide modifications: H3K4ac H3K9ac, binder concentration: 10 nM",0.0863 ± 0.014
same,peptide microarray binding signal,"[2]; peptide modifications: H3K4ac H3K9ac, binder concentration: 100 nM",0.099 ± 0.0066
same,peptide microarray binding signal,[3]; [21],0.047 ± 0.0095
same,peptide microarray binding signal,[3]; [22],0.139 ± 0.057
same,peptide microarray binding signal,[4]; [21],0.102 ± 0.0083
same,peptide microarray binding signal,[4]; [22],0.123 ± 0.018
B10,peptide microarray binding signal,"[1]; peptide modifications: H3K4ac H3K9me2, binder concentration: 50 nM",0.00875 ± 0.0011
same,peptide microarray binding signal,"[1]; peptide modifications: H3K4ac H3K9me2, binder concentration: 500 nM",0.0157 ± 0.0031
same,peptide microarray binding signal,"[2]; peptide modifications: H3K4ac H3K9me2, binder concentration: 10 nM",0.0771 ± 0.0077
same,peptide microarray binding signal,"[2]; peptide modifications: H3K4ac H3K9me2, binder concentration: 100 nM",0.0944 ± 0.0071
same,peptide microarray binding signal,[3]; [23],0.00689 ± 0.0014
same,peptide microarray binding signal,[3]; [24],0.00702 ± 0.001
same,peptide microarray binding signal,[4]; [23],0.00331 ± 0.0003
same,peptide microarray binding signal,[4]; [24],0.00455 ± 0.00089

# — the supplement of paper PMC4022240
